Data: PubChem BioAssay (Tox21)
Several values for one entry are separate records, joined by “and”; a condition that tells them apart may be missing. Equal values may be shown once. Results filed as inconclusive are left out. Entries that show only a call come without a potency. Some compounds were tested as several samples or in several runs, with calls that do not always agree. Activity calls are given as the source filed them. Calls follow the shape of the dose curve; as a rule, active = well fitted inhibition curve with a large enough effect in the repeat runs; inconclusive = weak or mixed curves, or effect the other way; inactive = no such curve, though single readings can be large or run the other way.

Test: qHTS assay to identify small molecule antagonists of the retinoic acid receptor (RAR) signaling pathway (AID 1159552; also: nearly all actives have a fitted effect of over 50% in size)
Conditions: C3RL4 RARE luciferase reporter, retinol-stimulated, 6 h; series mostly up to 92.4 µM
How it was run: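 Quantitative HTS in C3RL4 RARE-luciferase reporter cells. Compounds were added with 1 uM (final) retinol; luminescence was read after 6 hr.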
Potency is read from the fitted curve at half-maximal effect.

| SMILES | Potency |
| --- | --- |
| Nc1ncn([C@@H]2O[C@H](CO)[C@@H](O)[C@H]2O)c(=O)n1 | 27.3 µM (active) and 29.8 µM (active) |
| c1cc(N(CC2CO2)CC2CO2)ccc1OCC1CO1 (centres undefined) | inactive |
| Cc1c(OCC(F)(F)F)ccnc1CS(=O)c1nc2ccccc2[nH]1 (centres undefined) | inactive |
| O=C(c1ccccc1)c1ccc(O)cc1O | 55.5 µM (active) and inactive |
| CN(C)CCN(Cc1cccs1)c1ccccn1 | inactive |
| COc1cccc2c1C(=O)c1c(O)c3c(c(O)c1C2=O)C[C@@](O)(C(=O)CO)C[C@@H]3O[C@H]1C[C@H](N)[C@H](O)[C@H](C)O1 | 3.85 µM (active) |
| O=C(Nc1ccc([N+](=O)[O-])cc1Cl)c1cc(Cl)ccc1O | inactive |
| O=C(/C=C/C=C/c1ccc2c(c1)OCO2)N1CCCCC1 | inactive |
| OC1CCCCCCCCCCC1 | inactive |
